Most compounds without a hit are left out; they make up all but 0.97% or so of the library.
Rv3671c protease – Rv3671c serine protease inhibitors, primary screen, biochemical, fluorescence polarization, M. tuberculosis H37Rv; inhibition, % at 5.96 µM; 320,000 compounds, 0.048% hits; P9WHR9; AID 2606, 2010; in the data active = inhibition above about 38%;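 also: extracellular domain of Rv3671c used as enzyme; 0% = enzyme with DMSO and 100% = no enzyme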
RecA splice inh – Mtb RecA intein splicing inhibitors, primary screen, biochemical, fluorescence, HTS; Protein RecA (Mycobacterium tuberculosis (strain ATCC 25618 / H37Rv)), P9WHJ3; cell-free RecA intein splicing; inhibition, % (concentration not given with the values); 290,000 compounds, 0.75% hits; in the data active = inhibition above about 30%;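 also: 0% = vehicle wells and 100% = reference inhibitor control wells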
Target sequence (P9WHJ3 whole entry, looked up, canonical isoform): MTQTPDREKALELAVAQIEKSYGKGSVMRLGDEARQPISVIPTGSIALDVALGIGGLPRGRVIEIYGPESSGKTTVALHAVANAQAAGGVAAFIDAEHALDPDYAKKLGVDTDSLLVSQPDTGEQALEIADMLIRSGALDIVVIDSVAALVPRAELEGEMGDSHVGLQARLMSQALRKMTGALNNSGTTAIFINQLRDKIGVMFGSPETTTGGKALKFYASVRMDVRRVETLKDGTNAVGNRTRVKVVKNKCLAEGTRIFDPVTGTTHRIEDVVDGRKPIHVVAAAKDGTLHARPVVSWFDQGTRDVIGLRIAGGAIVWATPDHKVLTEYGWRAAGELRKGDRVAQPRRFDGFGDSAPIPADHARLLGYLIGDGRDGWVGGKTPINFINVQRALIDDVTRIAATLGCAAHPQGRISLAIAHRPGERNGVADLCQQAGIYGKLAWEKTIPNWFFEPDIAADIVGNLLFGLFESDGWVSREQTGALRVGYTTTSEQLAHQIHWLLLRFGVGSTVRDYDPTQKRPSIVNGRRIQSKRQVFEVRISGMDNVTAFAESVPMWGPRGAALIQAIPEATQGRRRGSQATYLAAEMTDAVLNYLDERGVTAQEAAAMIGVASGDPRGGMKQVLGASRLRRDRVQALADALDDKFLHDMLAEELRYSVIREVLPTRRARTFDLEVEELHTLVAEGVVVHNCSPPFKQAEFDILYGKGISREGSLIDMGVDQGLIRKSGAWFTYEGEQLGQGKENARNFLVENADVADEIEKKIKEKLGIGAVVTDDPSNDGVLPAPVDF
BioA inh – M. tuberculosis BioA enzyme inhibitors, primary screen, biochemical, plate reader, single point, HTS. 7,8-diaminopelargonic acid synthase BioA (Mycobacterium tuberculosis). purified M. tuberculosis BioA enzyme. inhibition, % at 9.99 µM. 360,000 compounds, 0.096% hits; in the data active = inhibition above about 40%
FadD28 FP inh – inhibitors of FadD28 bisubstrate probe binding, primary screen, biochemical, fluorescence polarization, single point; inhibition, % at 12.5 µM; 360,000 compounds, 0.22% hits; Mycobacterium tuberculosis FadD28 fatty-acid-AMP ligase; in the data active = inhibition above about 8.5%, passing the limit was not always enough
Mtb UGM inh – M. tuberculosis UGM enzyme inhibitors, primary screen, biochemical, fluorescence polarization, single point | purified UGM, fluorescence polarization probe displacement | inhibition, % at 10 µM | 320,000 compounds, 0.06% hits | AID 504406, 2011; in the data active = inhibition above about 10%, passing the limit was not always enough
TcdB GH inh – TcdB glycohydrolase inhibitors, primary screen, biochemical, single point, plate reader. Toxin B (Clostridioides difficile), P18177. TcdB glycohydrolase enzymatic assay. 350,000 compounds, 0.24% hits. AID 652162, 2013. inhibition, % at 9.99 µM; in the data active = inhibition above about 10%
The depositor's hits bear a star; ? = inconclusive; · = not tested or not shown.

SMILES	Rv3671c protease	RecA splice inh	BioA inh	FadD28 FP inh	Mtb UGM inh	TcdB GH inh
O=C(C[C@H]1C=C[C@H](NC(=O)C2CCOCC2)[C@H](CO)O1)Nc1ccccc1	·	·	·	·	·	0
CCOC(=O)C1Nc2c(F)cc(C)cc2C2c3ccccc3CC12 (stereo unspecified)	-9	45*	-1	-1	0	1
O=C(c1ccco1)N1CCN(C(=O)c2cc(-c3ccncc3)nc3ccc(Br)cc23)CC1	-6	1	0	-4	2	·
COc1cc(/C=C/C(=O)OCC(=O)NC(=O)NC(C)C)ccc1O	-2	-2	0	2	-4	12*
O=C(NCCc1cccc(Cl)c1)c1ccc(Cl)c([N+](=O)[O-])c1	-3	10	·	-2	·	11*
COc1ccccc1C1/C(=C(/O)c2ccccc2)C(=O)C(=O)N1CC(C)O (stereo unspecified)	-5	-3	1	10*	-1	·
O=C(N=c1ccn(-c2nc3ccccc3nc2NS(=O)(=O)c2ccc(Cl)cc2)cc1)c1cccs1	-14	-292	·	-3	17*	0
COc1ccc(OC)c(S(=O)(=O)N2CCC3(CC2)OCCN3S(=O)(=O)c2cccs2)c1	7	1	-1	10*	0	-2
COc1ccc(C(=O)N/N=C(\C)CC(=O)Nc2ccccn2)cc1OC	-3	17	1	-2	4	0
C[C@H]1CN([C@@H](C)CO)C(=O)c2cc(-c3cccnc3)cnc2O[C@@H]1CN(C)C(=O)Cc1cccnc1	·	·	-2	·	·	0
O=C(OCn1nnc2ccccc2c1=O)c1cc2ccccc2o1	-3	1	-1	-3	3	13*
CN(c1ccccc1)c1ccc(/C=C(/CCC(=O)O)c2nc3ccccc3s2)cc1[N+](=O)[O-]	·	·	·	19*	·	1
COc1cc2oc3ccc(C#Cc4ccc(N)cc4)cc3c(=O)c2cc1OC	0	1	-1	0	0	1
O=C(CSc1ccc(-c2nc3ccccc3[nH]2)cn1)Nc1ccc(S(=O)(=O)N2CCCC2)cc1	-163	-1	·	22*	2	·
Nc1ccc2c(c1)[nH]c(=O)c1cc(N)ccc12	·	·	2	?	·	21*
CCc1[nH]nc2c1C(c1ccncc1)C(C#N)=C(N)O2 (stereo unspecified)	-8	25	1	-2	4	·
Cc1noc(C)c1NC(=O)Nc1cccc2c1O[C@H](CN(C)Cc1ccc(C(=O)Nc3ccccc3N)cc1)[C@@H](C)CN([C@@H](C)CO)C2=O	·	·	·	·	·	-1
Cc1ccc(C(=O)COC(=O)c2cc(=O)[nH]c3ccccc23)cc1	6	0	·	-4	-2	11*
CCOC(=O)C1=C(C)OC(N)=C(C#N)C1c1cc(SCC)oc1C (stereo unspecified)	-9	1	2	-4	-1	-2
C[C@H]1CN([C@@H](C)CO)C(=O)Cc2cc(NC(=O)c3ccncc3)ccc2O[C@H]1CN(C)S(C)(=O)=O	·	·	0	·	·	-1
CCCNC(=O)c1cc(C2CCCCN2S(=O)(=O)c2cccc3cccnc23)on1 (stereo unspecified)	·	·	-1	-3	·	3
O=[N+]([O-])c1ccc(Nc2ccccc2)c2nonc12	-2	9	6	-1	-3	0
Cc1cccc(NC(=O)CN2C(=O)N/C(=C/c3cc(C)n(C(C)C)c3C)C2=O)c1	-1	-1	-1	42*	1	1
C[C@H](CO)N1C[C@H](C)[C@H](CN(C)Cc2ccc(-c3ccccc3)cc2)Oc2ccc(NS(C)(=O)=O)cc2CC1=O	·	·	1	·	·	0
CCN(CC)C(=O)CSc1nnc2nnc3cc(Cl)ccc3n12	-8	42*	-1	-2	2	0
SMILES	Rv3671c protease	RecA splice inh	BioA inh	FadD28 FP inh	Mtb UGM inh	TcdB GH inh
CS(=O)(=O)Nc1cccc(C2=NN(C(=O)c3ccccc3)C(c3cccs3)C2)c1 (stereo unspecified)	-3	5	5	-4	-5	13*
CCCCCCCn1c(=N)n(CC(O)c2ccco2)c2ccccc21 (stereo unspecified)	2	1	4	-1	1	0
CN(C)c1ccc([N+](=O)[O-])c([N+](=O)[O-])c1	·	·	-2	-1	·	1
Nc1ccc2c(O)cc(S(=O)(=O)O)cc2c1	·	·	-3	0	·	2
C/C(CC(=O)Nc1cc(Cl)ccc1Cl)=N\NC(=O)COc1cccc(C)c1	-19	5	-1	-5	0	-1
C(=N\Nc1nc2ccccc2[nH]1)/c1cccc2nccnc12	19	16	-1	-2	-4	1
N#Cc1ccc(-c2ccc3c(c2)[C@H]2[C@H](CCN2Cc2ccc4c(c2)OCO4)[C@H](CO)N3)cc1	·	·	·	·	·	1
O=C1CCN(N=Nc2cccc(Cl)c2)N1	-2	40*	·	·	2	·
COc1ccc(OC)c(NC(=O)CSc2ncnc3sc(C)cc23)c1	·	·	0	14*	·	-2
O=C(C[C@H]1CC[C@H]2[C@@H](COC[C@H](O)CN2C(=O)Nc2ccc(Cl)c(Cl)c2)O1)NCc1ccncc1	·	·	-2	·	·	13*
C/C(CC(=O)Nc1cc(C)ccn1)=N\NC(=O)c1ccc(C)cc1	3	62*	·	0	0	-1
COc1ccc(NC(=O)Nc2ccc3c(c2)CC(=O)N([C@H](C)CO)C[C@H](C)[C@@H](CN(C)S(=O)(=O)c2ccc(C)cc2)O3)cc1	·	·	·	·	·	0
CNC(=O)C[C@H]1CC[C@@H]2[C@H](COc3ccc(NS(=O)(=O)c4ccccc4C)cc3C(=O)N2C)O1	·	·	-2	·	·	12*
CC(=O)Nc1ccc(Nc2c3c4c(cccc4n(C)c2=O)C(=O)c2ccccc2-3)cc1	15	2	-5	-3	4	1
CC(C)[C@H]1C(=O)N2CCC[C@H]2[C@]2(O)O[C@](NC(=O)[C@@H]3C=C4c5cccc6[nH]cc(c56)C[C@H]4N(C)C3)(C(C)C)C(=O)N12	-37	35*	-5	-2	10	·
O=C(NCCN1CCOCC1)c1ccncc1	5	0	·	-1	-1	·
Cc1c(-n2c(O)c(C3=c4ccccc4=NC3=O)sc2=S)c(=O)n(-c2ccccc2)n1C	1	-1	·	-1	1	18*
COc1ccc(-c2ccc3c(c2)[C@H]2[C@H](CCN2C(=O)C2CC2)[C@@H](CO)N3C)cc1	·	·	1	·	·	15*
Cc1ccc(S(=O)(=O)NCC[C@H]2CC[C@H](NC(=O)c3cccc(F)c3)[C@H](CO)O2)cc1	·	·	-4	·	·	-1
O=C(C[C@H]1C=C[C@H](NC(=O)Nc2ccc(F)cc2)[C@@H](CO)O1)NCCN1CCCC1	·	·	-2	·	·	1
Cc1ccc2nsnc2c1NS(=O)(=O)c1c(C)ccc2nsnc12	-5	36*	0	-3	2	·
